Test results published in PubChem BioAssay AID1159580 (chemical genetic matrix, 2015).
Among all 5,500 compounds or so, about 2,000 (36%) were called active. Another 18% or so got no clear call; they are omitted. No stated cut-off is given here; in the data, active means normalized growth mostly below about 0.91 (no sharp cut-off); inconclusive means no clear call, values can overlap the other calls; inactive means mostly above about 0.92. The list shows a part of the results.

Experiment: chemical genetic growth profiling, strain panel (AID 1159580);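 further: tested at 20 µM; growth read once vehicle control cultures reached saturation at 30 °C; 1 = growth at the plate median or of vehicle wells; lower values mean less growth of the strain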
Conditions: S. cerevisiae deletion strains, growth OD
[1] = locus YHR030C, strain SLT2, active compounds read low
[2] = locus YHR079C, strain IRE1, active compounds read low
[3] = locus YJL095W, strain BCK1, active compounds read low
[4] = locus YJR066W, strain TOR1, active compounds read low
[5] = locus YLR113W, strain HOG1, active compounds read low
[6] = locus YNL183C, strain NPR1, active compounds read low
[7] = locus YOR231W, strain MKK1, active compounds read low
[8] = locus YPL256C, strain CLN2, active compounds read low

Measured: normalized growth

CSc1ccc(C(=O)c2[nH]c(=O)[nH]c2C)cc1
inactive: locus YAL013W, strain DEP1, active compounds read low 0.943 | locus YAL040C, strain CLN3, active compounds read low 1.06 | locus YCL061C, strain MRC1 (second series), active compounds read low 0.991 | locus YDR363W, strain ESC2, active compounds read low 0.934 | locus YER002W, strain NOP16, active compounds read low 0.978 | locus YGR078C, strain PAC10, active compounds read low 1 | locus YMR307W, strain GAS1, active compounds read low 1.01 | locus YNL128W, strain TEP1, active compounds read low 0.981 | locus YNL175C, strain NOP13, active compounds read low 0.985 | locus YNL197C, strain WHI3, active compounds read low 0.994 | locus YNL224C, strain SQS1, active compounds read low 0.994 | locus YOR083W, strain WHI5 (second series), active compounds read low 0.96

CC[C@@H]1OC(=O)C[C@@H](O)[C@H](C)[C@@H](O[C@@H]2O[C@H](C)[C@@H](O)[C@H](N(C)C)[C@H]2O)[C@@H](CCN2C[C@H](C)C[C@H](C)C2)C[C@@H](C)C(=O)/C=C/C(C)=C\[C@@H]1CO[C@@H]1O[C@H](C)[C@@H](O)[C@@H](OC)[C@H]1OC
inactive: locus YAL021C, strain ccr4, active compounds read low 1 | locus YAL026C, strain drs2, active compounds read low 0.994 | locus YAL030W, strain snc1, active compounds read low 0.996 | locus YBL061C, strain skt5, active compounds read low 0.99 | locus YBR009C, strain hhf1, active compounds read low 1 | locus YBR023C, strain chs3, active compounds read low 0.997 | locus YBR171W, strain sec66, active compounds read low 1.01 | locus YBR231C, strain swc5, active compounds read low 0.986 | locus YBR279W, strain paf1, active compounds read low 0.982 | locus YCL011C, strain gbp2, active compounds read low 0.971 | locus YCL016C, strain dcc1, active compounds read low 0.967 | locus YCL069W, strain vba3, active compounds read low 1.02 | locus YCR088W, strain abp1, active compounds read low 1.01 | locus YDL005C, strain med2, active compounds read low 0.994 | locus YDL040C, strain nat1, active compounds read low 0.996 | locus YDR001C, strain nth1, active compounds read low 1.01 | locus YDR069C, strain doa4, active compounds read low 0.992 | locus YDR137W, strain rgp1, active compounds read low 1 | locus YDR159W, strain sac3, active compounds read low 0.931 | locus YDR195W, strain ref2 0.972 | locus YDR297W, strain sur2, active compounds read low 1.01 | locus YDR334W, strain swr1, active compounds read low 0.995 | locus YDR335W, strain msn5, active compounds read low 1.01 | locus YDR392W, strain spt3, active compounds read low 0.887 | locus YEL003W, strain gim4, active compounds read low 1.01 | locus YEL037C, strain rad23, active compounds read low 1.01 | locus YEL061C, strain CIN8 (second series), active compounds read low 1.01 | locus YER015W, strain faa2, active compounds read low 1 | locus YER016W, strain bim1, active compounds read low 0.993 | locus YER111C, strain swi4, active compounds read low 1 | locus YER155C, strain BEM2 (second series), active compounds read low 1 | locus YFR010W, strain ubp6, active compounds read low 1 | locus YGL167C, strain pmr1, active compounds read low 1 | locus YGL173C, strain kem1, active compounds read low 0.981 | locus YGL227W, strain vid30, active compounds read low 0.987 | locus YGL240W, strain doc1, active compounds read low 0.975 | locus YGL253W, strain hxk2, active compounds read low 1.01 | locus YHR013C, strain ard1, active compounds read low 0.955 | locus YHR027C, strain rpn1, active compounds read low 1 | [1] 0.978 | [2] 0.971 | locus YHR142W, strain chs7, active compounds read low 0.983 | locus YJL092W, strain hpr5, active compounds read low 1.01 | locus YJL095W, strain BCK1 (second series), active compounds read low 0.996 | [3] 0.974 | locus YJL115W, strain asf1, active compounds read low 1.01 | locus YJL129C, strain trk1, active compounds read low 1 | locus YJL154C, strain vps35, active compounds read low 1.02 | locus YJL164C, strain tpk1, active compounds read low 1.03 | locus YJL166W, strain qcr8, active compounds read low 1.02 | [4] 0.939 | locus YKL160W, strain elf1, active compounds read low 0.974 | locus YKR026C, strain gcn3, active compounds read low 0.997 | locus YKR091W, strain srl3, active compounds read low 1 | locus YLL001W, strain dnm1, active compounds read low 1 | locus YLL026W, active compounds read low 0.993 | locus YLL041C, strain sdh2, active compounds read low 1.01 | locus YLR027C, strain aat2, active compounds read low 0.994 | [5] 1 | locus YLR221C, strain rsa3, active compounds read low 0.99 | locus YLR258W, strain gsy2, active compounds read low 0.992 | locus YLR262C, strain YPT6 (second series), active compounds read low 1.03 | locus YLR320W, strain mms22, active compounds read low 0.981 | locus YLR342W, strain FKS1, active compounds read low 0.984 | locus YLR357W, strain rsc2, active compounds read low 0.987 | locus YLR370C, strain arc18, active compounds read low 0.99 | locus YLR384C, strain iki3, active compounds read low 0.981 | locus YML120C, strain ndi1, active compounds read low 1.01 | locus YMR058W, strain fet3, active compounds read low 1 | locus YMR125W, strain sto1, active compounds read low 0.996 | locus YMR129W, active compounds read low 1 | locus YMR205C, strain PFK2, active compounds read low 1.01 | locus YMR231W, strain pep5, active compounds read low 1 | locus YNL071W, strain lat1, active compounds read low 1.02 | [6] 0.955 | locus YNL209W, strain ssb2, active compounds read low 1 | locus YNL248C, strain rpa49, active compounds read low 1 | locus YNL322C, strain KRE1 (second series), active compounds read low 0.997 | locus YNR049C, strain mso1, active compounds read low 1 | locus YOR001W, strain rrp6, active compounds read low 0.994 | locus YOR070C, strain gyp1, active compounds read low 0.999 | locus YOR080W, strain dia2, active compounds read low 1.01 | locus YOR083W, strain WHI5, active compounds read low 0.943 | locus YOR106W, strain vam3, active compounds read low 1.01 | [7] 0.976 | locus YOR265W, strain rbl2, active compounds read low 1 | locus YOR270C, strain vph1, active compounds read low 0.976 | locus YOR290C, strain snf2, active compounds read low 0.978 | locus YPL051W, strain arl3, active compounds read low 0.998 | locus YPL078C, strain atp4, active compounds read low 0.991 | locus YPL106C, strain sse1, active compounds read low 0.963 | locus YPL240C, strain hsp82, active compounds read low 1 | [8] 0.952

Cc1noc(C)c1S(=O)(=O)Nc1csc(C(F)(F)F)c1-c1ccccc1
inactive: locus YAR019C, strain CDC15, active compounds read low 0.976 | locus YBL105C, strain PKC1, active compounds read low 0.982 | locus YBR135W, strain CKS1, active compounds read low 0.983 | locus YBR136W, strain MEC1, active compounds read low 0.978 | locus YBR160W, strain CDC28, active compounds read low 0.982 | locus YDL017W, strain CDC7, active compounds read low 0.979 | locus YDL028C, strain MPS1, active compounds read low 0.973 | locus YDL101C, strain DUN1, active compounds read low 0.97 | locus YDL108W, strain KIN28, active compounds read low 0.985 | locus YDL132W, strain cdc53, active compounds read low 0.977 | locus YDL214C, strain PRR2, active compounds read low 0.997 | locus YDR052C, strain DBF4, active compounds read low 0.979 | locus YDR054C, strain cdc34, active compounds read low 0.973 | locus YDR226W, strain ADK1, active compounds read low 0.979 | locus YDR477W, strain SNF1, active compounds read low 1.04 | locus YER123W, strain YCK3, active compounds read low 1.05 | locus YER133W, strain GLC7, active compounds read low 1.02 | locus YFL009W, strain cdc4, active compounds read low 0.969 | locus YFL029C, strain CAK1, active compounds read low 0.979 | locus YFR003C, strain YPI1, active compounds read low 0.983 | locus YFR019W, strain FAB1, active compounds read low 1.01 | locus YFR028C, strain CDC14, active compounds read low 0.97 | locus YGR040W, strain KSS1, active compounds read low 1.04 | locus YGR052W, strain FMP48, active compounds read low 1.12 | locus YGR092W, strain DBF2, active compounds read low 1.02 | [1] 1.09 | [2] 1.06 | locus YHR082C, strain KSP1, active compounds read low 1.08 | locus YHR205W, strain SCH9, active compounds read low 1 | locus YIL147C, strain SLN1, active compounds read low 0.975 | [3] 1.07 | locus YJL128C, strain PBS2, active compounds read low 0.957 | locus YJL157C, strain FAR1, active compounds read low 1.01 | locus YJR016C, strain ILV3, active compounds read low 0.982 | locus YJR066W, strain TOR1 (second series), active compounds read low 1.04 | [4] 1.07 | locus YKL048C, strain ELM1, active compounds read low 0.973 | locus YKL067W, strain YNK1, active compounds read low 1 | locus YKL101W, strain HSL1, active compounds read low 0.978 | locus YKL193C, strain SDS22, active compounds read low 0.976 | locus YKL203C, strain TOR2, active compounds read low 1.08 | [5] 1.04 | locus YLR133W, strain CKI1, active compounds read low 1.01 | locus YLR403W, strain SFP1, active compounds read low 1.05 | locus YML070W, strain DAK1, active compounds read low 1.04 | locus YMR001C, strain CDC5, active compounds read low 0.971 | locus YMR205C, strain PFK2 (second series), active compounds read low 0.995 | locus YMR277W, strain FCP1, active compounds read low 0.98 | locus YNL006W, strain LST8, active compounds read low 0.98 | locus YNL020C, strain ARK1, active compounds read low 0.993 | locus YNL161W, strain CBK1, active compounds read low 0.972 | [6] 1.06 | locus YNL207W, strain RIO2, active compounds read low 0.978 | locus YNL222W, strain SSU72, active compounds read low 0.98 | locus YNL307C, strain MCK1 (second series), active compounds read low 1 | locus YOL078W, strain AVO1, active compounds read low 0.978 | locus YOL136C, strain PFK27, active compounds read low 1.02 | locus YOR061W, strain CKA2, active compounds read low 0.985 | locus YOR119C, strain RIO1, active compounds read low 1.02 | [7] 1.05 | locus YOR329C, strain SCD5, active compounds read low 0.975 | locus YPL031C, strain PHO85, active compounds read low 1.03 | locus YPL153C, strain RAD53, active compounds read low 1.04 | locus YPL204W, strain HRR25, active compounds read low 1.04 | locus YPL209C, strain IPL1, active compounds read low 0.975 | [8] 1.01 | locus YPR025C, strain CCL1, active compounds read low 0.98 | locus YPR106W, strain ISR1, active compounds read low 0.981 | locus YPR111W, strain DBF20, active compounds read low 0.97 | strain NNK1, active compounds read low 0.964 | strain TSCII, active compounds read low 0.983
